Bioassay records as filed in PubChem BioAssay.
Many of the other results were omitted from the sample, so hits are more common in it than they were.
Dicer processing = inhibitors of Dicer pre-microRNA processing, primary screen, biochemical, cat-ELCCA, chemiluminescence | z-score at 25 µM | 47,000 compounds, 6% hits | cat-ELCCA pre-miR-21 Dicer processing; active compounds read high | AID 1347074, 2019; in the data active = z-score above about 3, passing the limit was not always enough;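 note: plate controls were vehicle for no effect and no enzyme for full effect; higher signal means more uncleaved substrate so more Dicer inhibition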
Active calls of the source: *.

Fc1ccccc1NC(=S)N/N=C/c1cccc2ccccc12 was read as Dicer processing 3.4*.
For O=C(Nc1ccc(F)cc1Cl)c1cnc2ccccc2n1 the results were Dicer processing -0.3.
COc1ccc(OC)c(NC(=O)CCC(=O)O)c1 was read as Dicer processing 4.95*.
Nc1ccc(-c2nc3ccc(N)cc3s2)cc1 was read as Dicer processing 2.29.
Screening Cc1ccc(N2C(=O)c3oc4ccccc4c(=O)c3C2c2ccc(Cl)cc2)nc1 (stereo not drawn) returned Dicer processing 3.83*.
Screening CN(C)Cc1c(O)ccc2c(=O)c(-c3ccccc3)c(C(F)(F)F)oc12 returned Dicer processing 1.36.
For O=C(Nc1ccc(Cl)cc1)Nc1ccc(Br)c2cccnc12 the results were Dicer processing -1.02.
`COc1ccc(O)c(C2=NN3C(C2)c2cccc(OC)c2OC3c2cccc(OC)c2OC)c1` (stereo not drawn) gave Dicer processing 2.07.
For O=C(c1cccc2c1-c1ccccc1C2)N1CCCCC1 the results were Dicer processing 0.58.
Screening CCCNC(=O)O/N=C(\N)c1c(-c2c(Cl)cccc2Cl)noc1C returned Dicer processing 4.47*.
For Oc1ccccc1C1=NN2C(C1)c1cc(Cl)ccc1OC2c1cccnc1 (stereo not drawn) the results were Dicer processing 4.83.
`Cc1ccc(S(=O)(=O)Nc2ccc(N(C)S(=O)(=O)c3ccc(C)cc3)cc2)cc1` gave Dicer processing 0.4.
`O=c1[nH]cc(NCc2ccccc2)c(=O)[nH]1` gave Dicer processing -10.2.
`CC(C)c1nc2sc3c(N4CCOCC4)ncnc3c2c2c1COC(C)(C)C2` gave Dicer processing -0.21.
CSc1nc2ccccc2n1CCOc1ccccc1 was read as Dicer processing -1.85.
`CCOC(=O)C1CCN(C(=O)N2c3ccccc3Sc3ccccc32)CC1` gave Dicer processing 4.83*.
For C=CCOc1ccc(/C(O)=C2/C(=O)C(=O)N(CCOC)C23C(=O)N(C)c2ccccc23)cc1 (stereo not drawn) the results were Dicer processing -0.06.
`CCCN1C(=O)C(O)(CC(=O)c2c(C)n[nH]c2C)c2ccccc21` (stereo not drawn) gave Dicer processing 0.2.
Screening O=C(O)CSCC(=O)NCCNc1ncccc1C(F)(F)F returned Dicer processing 1.82.
`CC(=O)Nc1ccc(NS(=O)(=O)c2ccc(C)cc2)cc1[N+](=O)[O-]` gave Dicer processing -0.02.
CC1(C)C2CC[C@@]1(C)C(NS(=O)(=O)c1ccc(Cl)cc1)C2 (stereo partly drawn) was read as Dicer processing -0.29.
`O=c1[nH]c(CN2CCOCC2)nc2ccccc12` gave Dicer processing 6.86*.
CCOC(=O)c1[nH]c(=O)c2ccccc2c1O was read as Dicer processing -4.26.
For COC(=O)C1=C(C)NC2=C(C(=O)CC(c3ccc(OC)cc3)C2)C1c1ccc(OC)c(OC)c1 (stereo not drawn) the results were Dicer processing 2.1.
O=C(c1ccccc1)c1cc(Cl)ccc1NC(=S)Nc1ccc(F)cc1 was read as Dicer processing -0.55.
Screening NC[C@@H]1O[C@H](C23CC4CC(CC(C4)C2)C3)Cc2c1ccc(O)c2O returned Dicer processing 2.64.
Screening CC(C)CC(C(=O)O)N1C(=O)C2CC=C(Cl)CC2C1=O (stereo not drawn) returned Dicer processing -0.93.
For CCc1oc(C(=O)O)cc1CN1CCCCC1 the results were Dicer processing -0.03.
Screening CC1CCc2c(sc3[nH]c(=S)n(-c4ccccc4)c(=O)c23)C1 (stereo not drawn) returned Dicer processing -0.48.
Screening O=[N+]([O-])c1cc(C(F)(F)F)ccc1Sc1ccc(C(F)(F)F)cn1 returned Dicer processing -0.36.
For CSC1=C(C#N)C(=O)NC(c2cccc3ccccc23)S1 (stereo not drawn) the results were Dicer processing 0.89.
`COC(=O)C1c2ccccc2Oc2ccccc21` gave Dicer processing -0.31.
`COC(=O)CSc1nc(N)nc(C)c1Br` gave Dicer processing -0.01.
Screening Nc1ccc2nc(-c3ccc(O)cc3)sc2c1 returned Dicer processing 3.54*.
For O=C(Nc1ccccc1C(=O)O)OCC1c2ccccc2-c2ccccc21 the results were Dicer processing 5.23*.
Screening O=C1CNC(=S)N1Cc1ccccn1 returned Dicer processing 0.91.
`CC(=O)n1c2ccc(Br)cc2c2cc(Br)ccc21` gave Dicer processing -0.39.
Cc1ccc(N2C(=O)c3oc4ccccc4c(=O)c3C2c2ccccc2)nc1 (stereo not drawn) was read as Dicer processing 0.17.
For CSc1nc(N/C=C2/C(=O)c3ccccc3N(C)S2(=O)=O)nc(C2CC2)n1 the results were Dicer processing -0.84.
Screening CCc1nn2cc(-c3ccc(Cl)cc3)nc2s1 returned Dicer processing -0.63.
Screening NNC(=O)c1cc(C(F)(F)F)cc(C(F)(F)F)c1 returned Dicer processing 0.55.
Cn1c(=O)c2c(nc(NC3CCCCC3)n2CC(O)COc2ccccc2)n(C)c1=O (stereo not drawn) was read as Dicer processing -2.37.
Screening FC(F)(F)Oc1ccc(NCn2nnc3ccccc32)cc1 returned Dicer processing 3.61*.
`COCCOC(=O)C1=C(C)NC2=C(C(=O)CC(c3cccs3)C2)C1c1ccc(O)c(OC)c1` (stereo not drawn) gave Dicer processing 2.55.
Screening O=C1c2cccc3cccc(c23)C(=O)N1CCNCCN1C(=O)c2cccc3cccc(c23)C1=O returned Dicer processing 1.21.
Screening O=C(Nc1cnc2ccccc2c1)c1ccncc1 returned Dicer processing 3.15*.
For Cc1nc2cc(NCc3ccco3)ccc2n1C the results were Dicer processing 1.88.
Screening CCOc1ccc2[nH]c(C)c(CN3CCN(C)CC3)c(=O)c2c1 returned Dicer processing 5.01.
`CCOC(=O)CSc1nc(C)c2cc(OC)ccc2n1` gave Dicer processing 3.57*.
For S=c1[nH]nc(Cc2n[nH]c(=S)n2-c2ccccc2)n1-c1ccccc1 the results were Dicer processing 3.32*.
For CSc1nn(CSc2n[nH]c(-c3ccccc3F)n2)c(=S)s1 the results were Dicer processing 0.68.
For COc1ccc(-c2nnc(SCc3ccc(C)cc3)o2)cc1 the results were Dicer processing -0.1.
`Cc1cc2n(n1)C(c1ccc(O)cc1)Nc1ccccc1-2` (stereo not drawn) gave Dicer processing 1.42.
Screening O=C(c1c2oc(-c3ccc(Cl)cc3)ccc-2c2ccccc12)C(F)(F)F returned Dicer processing -0.05.
Screening Cc1ccc2nc(SCC(=O)C(C)(C)C)n(-c3ccccc3)c(=O)c2c1 returned Dicer processing 0.3.
`CCOc1ccc2nc(NC(=O)Nc3ccc(F)cc3)sc2c1` gave Dicer processing -1.27.
